The full data set covers some 7,900 targets. This sample favours those with a hit. About 0.6% of all pairs of compound and target were hits. A number with no mark means an inactive call.

Chain of UniProt O00560 (O00560 whole entry, looked up): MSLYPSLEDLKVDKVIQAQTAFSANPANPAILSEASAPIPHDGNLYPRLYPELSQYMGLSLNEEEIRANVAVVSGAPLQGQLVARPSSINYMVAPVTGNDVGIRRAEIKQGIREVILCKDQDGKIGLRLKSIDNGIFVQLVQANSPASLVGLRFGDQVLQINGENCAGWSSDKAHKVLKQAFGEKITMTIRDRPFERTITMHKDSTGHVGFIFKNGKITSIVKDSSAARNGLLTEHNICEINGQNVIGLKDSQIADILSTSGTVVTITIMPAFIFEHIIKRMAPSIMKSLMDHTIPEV
Chain of UniProt Q92930 (Q92930 whole entry, looked up): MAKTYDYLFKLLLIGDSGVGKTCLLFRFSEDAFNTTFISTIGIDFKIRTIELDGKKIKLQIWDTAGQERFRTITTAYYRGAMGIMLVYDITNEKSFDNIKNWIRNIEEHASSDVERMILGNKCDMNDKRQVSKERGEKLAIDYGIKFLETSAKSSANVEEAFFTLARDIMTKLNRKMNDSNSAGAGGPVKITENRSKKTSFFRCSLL
Chain of UniProt O43818 (O43818 whole entry, looked up): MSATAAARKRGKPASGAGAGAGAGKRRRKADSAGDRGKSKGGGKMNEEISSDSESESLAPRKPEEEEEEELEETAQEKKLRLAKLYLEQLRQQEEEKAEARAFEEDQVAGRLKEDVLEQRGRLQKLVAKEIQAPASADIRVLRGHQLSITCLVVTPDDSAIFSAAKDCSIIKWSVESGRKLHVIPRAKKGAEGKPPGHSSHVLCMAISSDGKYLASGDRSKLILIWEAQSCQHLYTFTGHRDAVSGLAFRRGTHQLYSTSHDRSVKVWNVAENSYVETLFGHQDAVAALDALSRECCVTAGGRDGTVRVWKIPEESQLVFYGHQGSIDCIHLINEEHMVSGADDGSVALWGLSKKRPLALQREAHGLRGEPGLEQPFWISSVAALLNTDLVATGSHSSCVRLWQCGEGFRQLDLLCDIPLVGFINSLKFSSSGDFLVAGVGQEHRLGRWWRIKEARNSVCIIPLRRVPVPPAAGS
Chain of UniProt Q15050 (Q15050 whole entry, looked up): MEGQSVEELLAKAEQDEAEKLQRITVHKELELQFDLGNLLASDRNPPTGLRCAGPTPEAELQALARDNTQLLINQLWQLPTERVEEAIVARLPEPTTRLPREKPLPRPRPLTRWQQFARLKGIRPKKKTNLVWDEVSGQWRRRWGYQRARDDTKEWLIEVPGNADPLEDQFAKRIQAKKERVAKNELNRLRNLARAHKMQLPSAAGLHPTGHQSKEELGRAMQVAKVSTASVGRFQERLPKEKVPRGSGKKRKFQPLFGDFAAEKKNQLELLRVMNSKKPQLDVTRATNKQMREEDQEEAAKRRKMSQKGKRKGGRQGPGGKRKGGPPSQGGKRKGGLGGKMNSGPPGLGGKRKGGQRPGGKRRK
Chain of UniProt Q9UKL0 (Q9UKL0 whole entry, looked up): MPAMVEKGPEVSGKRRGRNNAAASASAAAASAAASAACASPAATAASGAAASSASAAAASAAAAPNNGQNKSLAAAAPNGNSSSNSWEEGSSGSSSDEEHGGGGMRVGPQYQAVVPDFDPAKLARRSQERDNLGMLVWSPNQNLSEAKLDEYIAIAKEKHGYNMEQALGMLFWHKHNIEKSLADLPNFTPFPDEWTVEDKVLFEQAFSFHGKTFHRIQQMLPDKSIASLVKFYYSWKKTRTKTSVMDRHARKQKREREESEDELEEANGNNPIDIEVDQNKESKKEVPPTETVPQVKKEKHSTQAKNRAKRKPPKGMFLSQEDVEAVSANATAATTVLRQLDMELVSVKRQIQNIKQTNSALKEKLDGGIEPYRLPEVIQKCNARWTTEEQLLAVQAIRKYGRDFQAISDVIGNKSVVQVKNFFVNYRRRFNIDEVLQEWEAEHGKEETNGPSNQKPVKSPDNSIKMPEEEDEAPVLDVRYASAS
Chain of UniProt Q9BWF3 (Q9BWF3 whole entry, looked up): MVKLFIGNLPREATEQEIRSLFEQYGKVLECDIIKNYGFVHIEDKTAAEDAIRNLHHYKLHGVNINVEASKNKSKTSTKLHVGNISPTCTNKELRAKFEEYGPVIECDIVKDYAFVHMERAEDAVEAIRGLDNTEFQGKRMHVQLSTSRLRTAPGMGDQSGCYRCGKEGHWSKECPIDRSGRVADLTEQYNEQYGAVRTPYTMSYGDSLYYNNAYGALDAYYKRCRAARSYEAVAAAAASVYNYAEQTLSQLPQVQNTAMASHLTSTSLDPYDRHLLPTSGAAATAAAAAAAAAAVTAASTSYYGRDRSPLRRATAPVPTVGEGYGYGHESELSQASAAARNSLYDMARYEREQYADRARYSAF
Chain of UniProt O00584 (O00584 whole entry, looked up): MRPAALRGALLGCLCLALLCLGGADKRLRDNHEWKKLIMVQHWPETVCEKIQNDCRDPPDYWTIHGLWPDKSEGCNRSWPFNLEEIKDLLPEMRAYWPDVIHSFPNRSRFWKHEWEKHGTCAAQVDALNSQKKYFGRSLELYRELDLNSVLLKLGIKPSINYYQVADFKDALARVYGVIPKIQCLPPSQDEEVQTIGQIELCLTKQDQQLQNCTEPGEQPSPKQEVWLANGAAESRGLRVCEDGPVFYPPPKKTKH
Chain of UniProt P54136 (P54136 whole entry, looked up): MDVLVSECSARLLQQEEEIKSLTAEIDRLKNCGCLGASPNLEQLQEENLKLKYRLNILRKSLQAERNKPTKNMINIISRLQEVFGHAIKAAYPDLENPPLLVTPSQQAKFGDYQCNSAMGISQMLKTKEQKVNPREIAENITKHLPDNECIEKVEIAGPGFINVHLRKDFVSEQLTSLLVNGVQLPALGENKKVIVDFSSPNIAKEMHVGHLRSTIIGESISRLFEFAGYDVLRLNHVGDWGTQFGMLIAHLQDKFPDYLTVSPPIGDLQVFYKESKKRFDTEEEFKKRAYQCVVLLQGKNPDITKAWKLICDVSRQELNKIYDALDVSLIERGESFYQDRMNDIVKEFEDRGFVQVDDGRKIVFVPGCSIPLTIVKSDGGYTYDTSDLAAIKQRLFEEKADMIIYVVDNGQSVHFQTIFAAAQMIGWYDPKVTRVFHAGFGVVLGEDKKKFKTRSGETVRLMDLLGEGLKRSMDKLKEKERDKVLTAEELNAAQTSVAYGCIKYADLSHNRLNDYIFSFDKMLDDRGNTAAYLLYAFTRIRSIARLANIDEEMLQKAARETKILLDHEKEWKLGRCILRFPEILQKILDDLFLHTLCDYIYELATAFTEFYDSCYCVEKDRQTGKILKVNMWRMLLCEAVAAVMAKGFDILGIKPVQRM
Chain of UniProt Q96DM3 (Q96DM3 whole entry, looked up): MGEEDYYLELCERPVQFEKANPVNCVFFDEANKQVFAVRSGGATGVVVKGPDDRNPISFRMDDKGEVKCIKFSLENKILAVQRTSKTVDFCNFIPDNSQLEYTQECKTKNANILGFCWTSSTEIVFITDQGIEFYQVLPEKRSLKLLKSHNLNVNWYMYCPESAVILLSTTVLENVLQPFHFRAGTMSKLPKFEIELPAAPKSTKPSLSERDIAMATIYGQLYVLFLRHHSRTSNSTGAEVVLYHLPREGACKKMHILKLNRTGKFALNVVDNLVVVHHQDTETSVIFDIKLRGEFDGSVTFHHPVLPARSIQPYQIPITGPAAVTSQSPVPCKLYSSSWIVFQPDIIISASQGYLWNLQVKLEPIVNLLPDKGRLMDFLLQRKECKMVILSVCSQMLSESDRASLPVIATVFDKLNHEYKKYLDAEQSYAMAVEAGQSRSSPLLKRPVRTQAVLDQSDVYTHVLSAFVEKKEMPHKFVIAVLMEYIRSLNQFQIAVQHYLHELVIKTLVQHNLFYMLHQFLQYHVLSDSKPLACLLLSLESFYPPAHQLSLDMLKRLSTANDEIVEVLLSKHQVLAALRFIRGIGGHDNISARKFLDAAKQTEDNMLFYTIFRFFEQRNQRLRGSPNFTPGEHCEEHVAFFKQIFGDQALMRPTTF
Chain of UniProt Q9BUV8 (Q9BUV8 whole entry, looked up): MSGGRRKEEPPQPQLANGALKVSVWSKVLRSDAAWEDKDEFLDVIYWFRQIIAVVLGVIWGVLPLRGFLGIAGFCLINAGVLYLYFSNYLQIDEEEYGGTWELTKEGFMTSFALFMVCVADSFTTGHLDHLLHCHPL
Chain of UniProt Q14493 (Q14493 whole entry, looked up): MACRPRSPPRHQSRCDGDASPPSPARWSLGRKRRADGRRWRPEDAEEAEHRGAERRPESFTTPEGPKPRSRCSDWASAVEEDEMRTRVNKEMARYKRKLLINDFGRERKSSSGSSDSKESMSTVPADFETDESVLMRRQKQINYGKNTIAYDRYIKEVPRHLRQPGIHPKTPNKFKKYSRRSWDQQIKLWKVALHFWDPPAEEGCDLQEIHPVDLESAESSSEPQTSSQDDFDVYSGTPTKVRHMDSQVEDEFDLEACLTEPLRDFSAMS
Chain of UniProt P40938 (P40938 whole entry, looked up): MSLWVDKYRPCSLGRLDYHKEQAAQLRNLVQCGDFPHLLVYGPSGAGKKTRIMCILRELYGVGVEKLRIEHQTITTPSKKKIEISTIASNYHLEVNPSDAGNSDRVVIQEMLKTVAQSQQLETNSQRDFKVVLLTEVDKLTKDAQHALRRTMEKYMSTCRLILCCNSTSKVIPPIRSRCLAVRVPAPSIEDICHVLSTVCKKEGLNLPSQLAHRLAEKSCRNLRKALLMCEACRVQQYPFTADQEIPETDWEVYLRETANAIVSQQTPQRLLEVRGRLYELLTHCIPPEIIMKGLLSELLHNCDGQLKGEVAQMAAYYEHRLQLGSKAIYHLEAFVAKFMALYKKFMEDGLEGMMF
Chain of UniProt O75792 (O75792 whole entry, looked up): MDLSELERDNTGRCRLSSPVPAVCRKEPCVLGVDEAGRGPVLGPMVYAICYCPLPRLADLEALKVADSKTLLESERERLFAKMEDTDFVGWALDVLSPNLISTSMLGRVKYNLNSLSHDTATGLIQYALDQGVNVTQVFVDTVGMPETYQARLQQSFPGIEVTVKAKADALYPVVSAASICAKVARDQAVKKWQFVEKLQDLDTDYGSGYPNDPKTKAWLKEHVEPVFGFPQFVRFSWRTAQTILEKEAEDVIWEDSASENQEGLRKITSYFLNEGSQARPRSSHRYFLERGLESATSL

Compound in this experiment: c1cn2cc(-c3ccc4cn[nH]c4c3)nc(Nc3ccc(N4CCOCC4)cc3)c2n1 [entospletinib]
In words: log2 fold change, soluble protein after heating vs DMSO (PISA); higher = thermal stabilisation; K562 cells, 10 uM, 30 min; active = over 0.2 and 3.5 SD of the protein, either way, in both replicates (recomputed). The gist of the method:
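Thermal stability values are relative to control samples and come from duplicates. They are expressed as log2 fold changes. For measurement, K562 cells (2×10^6 cells/mL) received 10 μM compound for 30 min, and aliquots were heated for 3 min over 48°C-58°C, pooled, and extracted at 4°C in PBS with 0.5% NP-40. Soluble protein, the supernatant after 21,000xg for 90 min, was quantified by TMTpro 16plex LC-MS/MS with equalised channel sums.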
RAC1 (UniProt P63000): the log2 fold change is 0.026.
As for RPS3 (UniProt P23396), the figure is 0.063.
As to SHROOM2 (UniProt Q13796), the log2 fold change was -0.173.
As for RCOR1 (UniProt Q9UKL0), the figure is 0.002.
As to SDCBP (UniProt O00560), the log2 fold change is 0.115.
Regarding SIK3 (UniProt H0Y4E8), the log2 fold change was 0.021.
For the target SFXN5 (UniProt Q8TD22), the log2 fold change is 0.01.
Regarding SIDT2 isoform 2 (UniProt Q8NBJ9), the log2 fold change was -0.003.
With SCD (UniProt O00767), the log2 fold change is 0.023.
For the target RPS9 (UniProt P46781), the log2 fold change is 0.042.
As for RELA (UniProt Q04206), the log2 fold change was -0.062.
Consider RAB5IF isoform 5 (UniProt Q9BUV8), for which the log2 fold change is -0.086.
As for RNF220 (UniProt Q5VTB9), the log2 fold change was -0.021.
As for RNASET2 (UniProt O00584), the figure is 0.05; as for RPA3 (UniProt P35244), -0.02.
As for RNASEH2A (UniProt O75792), the figure is 0.011; as for SCAF11 (UniProt Q99590), 0.185; as for SDCBP isoform 2 (UniProt O00560), -0.2.
As for RMC1 (UniProt Q96DM3), the figure is -0.03; as for RRP9 (UniProt O43818), 0.012.
Take SLC18B1 (UniProt Q6NT16): the log2 fold change was 0.027.
As for RBM4 (UniProt Q9BWF3), the figure is 0.077; as for RPS13 (UniProt P62277), 0.148; as for RAF1 isoform 2 (UniProt P04049), -0.007.
For RUNX1 isoform 8 (UniProt Q01196), the log2 fold change is 0.116.
As for RARS (UniProt P54136), the log2 fold change was 0.165.
As to RNF14 (UniProt Q9UBS8), the log2 fold change is 0.035.
With RFC3 (UniProt P40938), the log2 fold change is -0.037.
For the target RETREG3 (UniProt Q86VR2), the log2 fold change is 0.015.
On to ROCK2 (UniProt O75116), for which the log2 fold change was -0.049.
Take SLBP (UniProt Q14493): the log2 fold change was -0.101.
For the target RPP14 (UniProt O95059), the log2 fold change is -0.066.
As for SF3B5 (UniProt Q9BWJ5), the log2 fold change is 0.021.
As for RAB8B (UniProt Q92930), the figure is -0.04; as for RPS14 (UniProt P62263), 0.025; as for RRS1 (UniProt Q15050), 0.066.
RPS19 (UniProt P39019): the log2 fold change is 0.057.

The values above are taken from the supplement of paper PMC10849652.
